The values that follow come from PubChem BioAssay (NCI).

Compounds without any hit were thinned out: in the full panel of roughly 83,000, 20% have a hit.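 The test compound was applied at a single concentration to cells in 96-well plates for 48 hours, and percent growth was recorded.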 Calls of active or inactive are those of the source. The calls were made as follows: active = growth percent below 10; inactive = the rest.

The subject of this test is PC-3 prostate. Description: NCI-60 one-dose screen, 48 h (100 = growth as untreated, 0 = no growth, -100 = all killed). Particulars: 10 µM unless noted.
Consider `COC(=O)c1ccc2c(c1)nc(-c1ccc(O)c(OC)c1)n2-c1cc(C(C)(C)C)[nH]n1`, for which the growth is 65.8% (inactive).

With `Cc1nc(N)[nH]c(=O)c1C`, the growth is 117% (inactive).

On to `O=C1/C(=C/c2ccc([N+](=O)[O-])o2)Oc2ccc(Cl)cc21`, for which the growth is -5.46% (active).

Consider `O=[N+]([O-])c1ccc2c(c1)S(=O)c1cc([N+](=O)[O-])ccc1N2`, for which the growth was 88.6% (inactive).

With `Clc1ccc2nc(Cl)c3ccccc3c2c1`, the growth was 84.2% (inactive).

Turning to `CC(=O)Oc1ccc(C23c4ccccc4C2(OC(C)=O)c2cc(OC(C)=O)ccc23)cc1` (configuration not stated), the growth is 30.9% (inactive).

As to `Nc1ccc2c(c1)/C(=N/O)c1cc([N+](=O)[O-])ccc1-2`, the growth is 45.3% (inactive).

In the case of `CN1CCCC1c1cccnc1` (configuration not stated), the growth is 48.7% (inactive).

Consider `COc1ccc(-c2cnnn2-c2cc(OC)c3c(c2)OCO3)cc1`, for which the growth was 4.25% (active).

Turning to `Cc1nn(-c2ccc(Br)cc2)c2nc3c(nc12)C(=O)C(=O)c1ccccc1-3`, the growth was 87.7% (inactive).

With `Cn1cc(-c2csc(-c3cn(C)c4ncccc34)n2)c2cc(Br)cnc21`, the growth is 68.5% (inactive).

Regarding `OC(Cc1cccnc1)c1ccccc1` (configuration not stated), the growth was 101% (inactive).

Regarding `C/C(=N/N=C(N)N)c1ccc(Cl)cc1`, the growth was 42.3% (inactive).

On to `Cc1nn(-c2ccccc2)c2nc3c(nc12)C(=O)CCC3`, for which the growth is 90% (inactive).

Consider `C[n+]1ccc(C#N)c2ccccc21`, for which the growth is 107% (inactive).

`CCCCCCCC/C=C/CCCCCCCC1=NC(C)(C)CN1CC(C)O` (configuration not stated): the growth was 42% (inactive).

In the case of `O=C1Nc2ccccc2C12Nc1cc(Cl)ccc1S2` (configuration not stated), the growth is 44.5% (inactive).

Consider `CCC(CC)NCCCCCNc1cc(OC)cc2cccnc12`, for which the growth is 97.3% (inactive).

For the molecule `CCC(CCC(C)C1CCC2C3CC=C4CC(O)CCC4(C)C3CCC12C)C(C)C` (configuration not stated) (tested in a mixture with another compound), the growth is 45.8% (inactive).

As for `Cc1nn(-c2ccc(Cl)cc2)c2nc3c(nc12)c(=O)oc1ccccc13`, the growth is 106% (inactive).

On to `Cc1cc(NC(=O)c2ccc(N)cc2)ccc1N=Nc1ccc2c(O)c(N=Nc3ccc(Cl)c(S(=O)(=O)O)c3)c(S(=O)(=O)O)cc2c1`, for which the growth is 92% (inactive).

For `CN(C)c1nc(-c2ccco2)n2nc(-c3ccco3)cc2n1`, the growth was 84.4% (inactive).

For `C[C@]12C[C@H](O)[C@H]3[C@@H](CCC4=CC(=O)CC[C@@]43C)[C@@H]1CC[C@@H]2C(=O)CO`, the growth was 97.3% (inactive).

Turning to `Cn1c(N)c(N=O)c(=O)[nH]c1=O`, the growth was 98.7% (inactive).

Regarding `Nc1nc(SCc2ccccc2Cl)c(-c2ccccc2)c(SCc2ccccc2Cl)n1`, the growth is 76.3% (inactive).

As for `O=C(CSCC(=O)N/N=C/c1ccccc1O)N/N=C\c1ccccc1O`, the growth was 25% (inactive).

As for `O=C(O)C(=O)O`, the growth is 110% (inactive).

As for `Cc1nn(-c2ccccc2)c2ncc3c(c12)C(=O)N(Cc1ccccc1)C3=O`, the growth is 75.2% (inactive).

Take `Cc1ccc(NC(=O)COC(=O)c2ccc(S(=O)(=O)N3CCCCCC3)cc2)cc1`: the growth was 93.6% (inactive).

With `Cc1ccc2c(c1)C(=O)/C(=C/c1ncc([N+](=O)[O-])n1C)O2`, the growth is -2.93% (active).

On to `CC1CC(C)/C(=N/NC(N)=O)C(C(O)CC2CCC(=O)NC2=O)C1` (configuration not stated), for which the growth is 40.6% (inactive).

For the molecule `CCC(c1ccccc1)c1noc(CCN(CC)CC)n1` (configuration not stated), the growth was 95.5% (inactive).

Take `O=C1Cc2cc(CCn3cncn3)c(Cl)cc2N1`: the growth is 86.4% (inactive).

As for `Cc1nn(-c2ccccc2)c2nc(Cl)c(/C=C/C(=O)c3ccccc3)c(-c3ccccc3)c12`, the growth was 101% (inactive).

As to `COc1ccc(/C=C2\NC(=S)NC2=O)cc1`, the growth was 106% (inactive).

On to `Cn1cc(-c2csc(-c3c[nH]c4ncccc34)n2)c2cc(F)cnc21`, for which the growth is 69.1% (inactive).

`O=C1NC(=O)/C(=C\c2ccccc2)C2=C1CCCC2`: the growth is 20.3% (inactive).
